# PubChem BioAssay (NCATS)
# Several values for one entry are separate records, joined by “and”; a condition that tells them apart may be missing. Equal entries are not always repeated. Results filed as inconclusive are left out. Where a call stands in place of a potency, no number is given. Activity calls are given as the source filed them. Unless noted, calls follow the shape of the dose curve; as a rule, active = well fitted curve in the direction sought with a large enough effect; inconclusive = small, poorly fitted or top-dose-only effect, or another doubt; inactive = no such curve, though single readings can be large; an effect the other way counts as inactive or inconclusive.
# How the values were obtained:
# [1] = qHTS assay for environmental chemicals that activate the Aryl hydrocarbon Receptor (AhR) signaling pathway (AID 651777); details: 1A2-DRE human hepatoma cells, luciferase, 24 h; hits give high values; also: nearly all actives have a fitted effect of over 15% in size
# Method in brief: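 Quantitative HTS in stably transfected human liver-derived cells whose luciferase gene sits downstream of the CYP1A2 promoter and dioxin response element. After 24 hr exposure at 37 C, One-Glo luminescence was measured.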
# [2] = target: Peroxisome proliferator-activated receptor alpha (Homo sapiens) (UniProt Q07869); experiment: qHTS assay for small molecule agonists of the peroxisome proliferator-activated receptor alpha (PPARalpha) signaling pathway (AID 651778); details: PathHunter PPARalpha complementation, chemiluminescence, 6 h; hits give high values
# Sequence of Peroxisome proliferator-activated receptor alpha (Homo sapiens) (Q07869 whole entry, looked up): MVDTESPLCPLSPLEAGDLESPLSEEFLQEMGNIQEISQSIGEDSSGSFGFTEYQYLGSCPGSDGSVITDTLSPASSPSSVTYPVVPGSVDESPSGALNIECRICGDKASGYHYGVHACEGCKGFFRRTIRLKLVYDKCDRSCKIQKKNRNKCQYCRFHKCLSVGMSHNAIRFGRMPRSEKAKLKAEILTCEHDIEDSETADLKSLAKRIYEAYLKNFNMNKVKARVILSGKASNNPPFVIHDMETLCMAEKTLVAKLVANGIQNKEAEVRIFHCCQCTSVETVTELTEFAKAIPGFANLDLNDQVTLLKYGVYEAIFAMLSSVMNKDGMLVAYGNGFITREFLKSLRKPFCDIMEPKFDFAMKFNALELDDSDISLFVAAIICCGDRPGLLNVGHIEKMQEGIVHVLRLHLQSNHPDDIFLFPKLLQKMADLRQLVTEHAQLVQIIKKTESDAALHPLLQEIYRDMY
# Method in brief: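 Cells plated at 2,000/well and held overnight at 37 C, 5% CO2, then compound added by pin tool for 6 hr; after PathHunter detection reagent and 60 min at room temperature, chemiluminescence from enzyme complementation was read.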
# [3] = target: Tumor necrosis factor (Homo sapiens) (UniProt P01375); experiment: qHTS assay to identify small molecules that stimulate Tumor Necrosis Factor-alpha (TNF-alpha) secretion (AID 651757; active = well fitted curve in the direction sought with a large enough effect in the signal ratio; the % refers to the signal ratio); details: Human cells, HTRF 665/615 ratio; series mostly up to 92.2 µM
# Sequence of Tumor necrosis factor (Homo sapiens) (P01375 whole entry, looked up): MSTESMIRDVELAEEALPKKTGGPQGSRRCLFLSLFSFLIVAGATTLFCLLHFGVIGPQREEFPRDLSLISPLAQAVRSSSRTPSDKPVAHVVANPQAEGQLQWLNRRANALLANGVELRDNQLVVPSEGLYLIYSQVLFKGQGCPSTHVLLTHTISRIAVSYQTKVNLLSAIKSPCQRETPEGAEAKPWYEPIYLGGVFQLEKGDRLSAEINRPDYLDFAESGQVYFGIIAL
# Method in brief: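 THP-1 cells (3000/well) exposed to compounds 17 hrs at 37 C. Secreted TNF-alpha detected by HTRF with cryptate- and XL665-labeled anti-TNF-alpha antibodies after 3 hr at room temperature.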
# [4] = target: Nuclear receptor ROR-gamma (Homo sapiens) (UniProt P51449); experiment: qHTS assay for small molecule antagonists of the retinoid-related orphan receptor gamma (ROR-gamma) signaling pathway (AID 651802); details: ROR-gamma antagonist cell reporter assay; series mostly up to 92.2 µM; also: nearly all actives have a fitted effect of over 60% in size; also: potency is read from the fitted curve at half-maximal effect
# Sequence of Nuclear receptor ROR-gamma (Homo sapiens) (P51449 whole entry, looked up): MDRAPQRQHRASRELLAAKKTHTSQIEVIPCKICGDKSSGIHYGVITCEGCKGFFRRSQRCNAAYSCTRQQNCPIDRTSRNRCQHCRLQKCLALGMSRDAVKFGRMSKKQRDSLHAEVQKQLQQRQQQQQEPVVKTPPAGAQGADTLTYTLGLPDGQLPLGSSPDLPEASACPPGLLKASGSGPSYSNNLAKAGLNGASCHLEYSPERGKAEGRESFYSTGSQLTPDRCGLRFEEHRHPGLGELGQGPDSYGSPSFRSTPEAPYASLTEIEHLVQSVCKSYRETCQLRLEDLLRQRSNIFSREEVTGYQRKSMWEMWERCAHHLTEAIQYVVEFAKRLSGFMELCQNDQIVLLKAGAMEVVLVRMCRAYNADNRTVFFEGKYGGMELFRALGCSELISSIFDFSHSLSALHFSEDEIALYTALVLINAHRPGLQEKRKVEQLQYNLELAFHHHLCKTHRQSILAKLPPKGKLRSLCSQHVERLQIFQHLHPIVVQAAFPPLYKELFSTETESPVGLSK
# Method in brief: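 CHO cells with TET-inducible ROR-gamma and RORE-luciferase reporter, dosed then doxycycline-induced. After 16 h at 37C, One-Glo luminescence read; decreased signal indicates antagonism.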
# [5] = target: Arylsulfatase A (Homo sapiens) (UniProt P15289); experiment: qHTS screen for enhancers of Arylsulfatase A (ASA1): LOPAC Validation Assay (AID 720538); details: ASA enzyme activity, LOPAC qHTS enhancer assay; series mostly up to 57.5 µM
# Sequence of Arylsulfatase A (Homo sapiens) (P15289 whole entry, looked up): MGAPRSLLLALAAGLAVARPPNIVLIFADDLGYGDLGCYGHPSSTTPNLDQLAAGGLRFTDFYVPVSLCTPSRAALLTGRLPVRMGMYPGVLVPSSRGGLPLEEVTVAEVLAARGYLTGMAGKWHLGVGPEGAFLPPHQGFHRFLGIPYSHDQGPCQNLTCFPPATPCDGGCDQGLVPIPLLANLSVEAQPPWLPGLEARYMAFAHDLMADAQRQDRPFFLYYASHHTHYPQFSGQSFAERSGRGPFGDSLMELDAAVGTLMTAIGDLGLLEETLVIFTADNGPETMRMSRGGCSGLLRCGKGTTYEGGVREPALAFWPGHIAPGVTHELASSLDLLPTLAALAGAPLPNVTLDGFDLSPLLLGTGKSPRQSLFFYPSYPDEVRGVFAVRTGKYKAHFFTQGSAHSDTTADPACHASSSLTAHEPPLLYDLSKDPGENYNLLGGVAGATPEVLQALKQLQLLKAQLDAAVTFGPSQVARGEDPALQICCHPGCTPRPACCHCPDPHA
# Method in brief: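 SV40-transformed fibroblasts from an MLD patient (ASA-I179S) were treated with compound for 48 h at 37 C. They were then lysed with 0.5 mM pNCS substrate (final) for 14 h at room temperature and stopped with NaOH; signal read by fluorescence (Ex 525/Em 598 nm), with increase denoting enhanced activity.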
# [6] = qHTS for Activators of Parkin Expression: LOPAC Validation Assay (NLuc Reporter) (AID 720572); details: Parkin promoter NanoLuc reporter cells, luminescence, percent of positive control, DMSO as zero; series mostly up to 46.1 µM
# Method in brief: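 Neuronal line stably carrying a FLuc/NLuc coincidence reporter under the Parkin promoter, seeded 24 h, then dosed in 7-point series for 24 h at 37 C. NLuc luminescence read after FLuc; normalized to DMSO and positive control (100%).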
# [7] = qHTS assay to identify small molecules that stimulate interleukin-8 (IL-8) secretion (AID 651758; active = well fitted activation curve with a large enough effect in the signal ratio; the % refers to the signal ratio); details: HTRF ratio (665/615); series mostly up to 92.2 µM
# Method in brief: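 THP-1, 2000 cells/well; cpd 16 h, 37 C; add cryptate + XL665 anti-IL-8 Abs; RT 1-3 h; TR-FRET read.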
# [8] = target: Tyrosine-protein kinase Yes (Homo sapiens) (UniProt P07947); experiment: qHTS for small molecule inhibitors of Yes1 kinase: Primary Screen (AID 686947); details: Yes1 kinase biochemical qHTS inhibition; series mostly up to 76.9 µM; also: nearly all actives have a fitted effect of over 60% in size
# Sequence of Tyrosine-protein kinase Yes (Homo sapiens) (P07947 whole entry, looked up): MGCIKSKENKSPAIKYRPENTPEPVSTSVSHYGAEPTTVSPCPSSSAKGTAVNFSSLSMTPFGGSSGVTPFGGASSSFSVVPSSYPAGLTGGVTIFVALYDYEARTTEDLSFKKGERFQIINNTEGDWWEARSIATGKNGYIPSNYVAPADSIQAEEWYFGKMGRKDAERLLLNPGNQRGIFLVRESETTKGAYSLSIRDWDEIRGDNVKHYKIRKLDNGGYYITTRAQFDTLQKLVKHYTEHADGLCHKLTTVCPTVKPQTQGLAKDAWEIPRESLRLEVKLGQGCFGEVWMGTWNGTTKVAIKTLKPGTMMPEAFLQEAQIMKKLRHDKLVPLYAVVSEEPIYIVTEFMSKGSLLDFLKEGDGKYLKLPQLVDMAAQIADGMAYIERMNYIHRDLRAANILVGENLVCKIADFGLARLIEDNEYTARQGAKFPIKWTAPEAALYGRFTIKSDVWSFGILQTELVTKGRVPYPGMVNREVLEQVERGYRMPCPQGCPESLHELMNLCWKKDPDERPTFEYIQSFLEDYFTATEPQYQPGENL
# Method in brief: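 Yes1 (4 nM) preincubated 20 min with compound, then 60 min room-temperature reaction with 0.1 mM ATP and 0.3 mg/mL poly(E4Y) in pH 7.5 Tris, 10 mM MgCl2. ADP measured by ADP-Glo luminescence, normalised to enzyme/no-enzyme controls.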
# [9] = qHTS for small molecule inhibitors of Yes1 kinase: Counter Assay (AID 686950); details: series mostly up to 76.9 µM;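 also: no kinase present so only ADP-Glo detection of a fixed ADP amount is tested; luminescence from ADP-Glo reporting ADP in a fixed ATP and ADP mixture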
# Text: The Src family of non-receptor protein tyrosine kinases contains nine members, including Yes1, Src, Fyn, Lyn, and […]. These kinases have important roles in a variety of cellular functions, such as cell proliferation, survival, and differentiation. Src, the most well characterized member of this family, has been previously identified as a proto-oncogene. […] In melanoma, it has been shown that Yes1, and not other family members, such as Src, is functionally involved in the malignant phenotype. Additionally, a recent study examining the downregulation of Yes1 by shRNA found significant effects on cell survival/growth for basal-like and Her2-positive breast cancers. Despite the potential for Yes1 to be a target for the above-described cancers, there are very few reports on the identification of potent and selective inhibitors of Yes1 kinase. […]
# Two microliter of buffer (columns 1-48) are dispensed into Greiner, white solid-bottom 1536-well assay plates. […] The amount of ADP is then quantified by the ADP-Glo Kit (Promega, Madison, WI). First, 2 uL of the first kit reagent is added, and the reaction is incubated for 45 minutes; then, 4 uL of the second kit reagent are added and the reaction is incubated for 30 minutes at which time the luminescence is read on a Viewlux plate reader (Perkin-Elmer, Waltham, MA). […]
# [10] = target: Ubiquitin carboxyl-terminal hydrolase 2 (Homo sapiens) (UniProt O75604); experiment: qHTS for Inhibitors of Ubiquitin-specific Protease USP2a Using CHOP2 as the Reporter: K484 Substrate (AID 652173); details: USP2 cleavage of DiUb K48 IQF substrate, fluorescence; series mostly up to 57.5 µM;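 also: cleavage of internally quenched K48 di-ubiquitin substrate measured as rising fluorescence over time; nearly all actives have a fitted effect of over 70% in size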
# Sequence of Ubiquitin carboxyl-terminal hydrolase 2 (Homo sapiens) (O75604 whole entry, looked up): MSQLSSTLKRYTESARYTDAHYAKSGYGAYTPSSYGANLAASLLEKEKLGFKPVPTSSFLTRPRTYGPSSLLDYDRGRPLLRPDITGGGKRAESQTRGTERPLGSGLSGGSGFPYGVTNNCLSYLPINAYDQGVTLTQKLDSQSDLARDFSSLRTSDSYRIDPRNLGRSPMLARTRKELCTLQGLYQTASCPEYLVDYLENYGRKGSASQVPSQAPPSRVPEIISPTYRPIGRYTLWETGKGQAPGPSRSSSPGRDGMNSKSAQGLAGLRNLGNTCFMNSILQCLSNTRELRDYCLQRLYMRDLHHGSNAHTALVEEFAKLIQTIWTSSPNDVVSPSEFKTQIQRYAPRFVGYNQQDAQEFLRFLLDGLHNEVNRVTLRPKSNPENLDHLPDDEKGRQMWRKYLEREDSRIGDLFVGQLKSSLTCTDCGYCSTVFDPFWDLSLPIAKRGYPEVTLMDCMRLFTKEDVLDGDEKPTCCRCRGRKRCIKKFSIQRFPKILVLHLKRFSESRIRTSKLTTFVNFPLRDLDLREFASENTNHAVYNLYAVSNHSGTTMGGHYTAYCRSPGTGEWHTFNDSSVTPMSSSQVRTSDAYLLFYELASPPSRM
# Method in brief: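 USP2 (dispensed at 5 nM) was pinned with compounds, then DiUb K48 internally quenched fluorescent substrate (dispensed at 100 nM) was added. The buffer was 20 mM Tris pH 8, 2 mM beta-mercaptoethanol and 0.05% CHAPS. Cleavage was read kinetically as rising fluorescence, Ex 525/Em 598.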
smiles,measurement,setting,value
CC1(C)C(C=C(Cl)Cl)C1C(=O)OC(C#N)c1cccc(Oc2ccccc2)c1 (stereo not given),activation,[1],3.99% (inactive)
same,max response,[2],-4.65% (inactive)
NCCc1ccc(O)cc1,outcome,[3],inactive
same,activation,[1],-0.313% (inactive)
same,max response,[2],-1.42% (inactive)
same,Potency,[4],inactive
same,outcome,[5],inactive
same,outcome,[6],inactive
Nc1ccccc1,outcome,[3],inactive
same,outcome,[7],inactive
same,max response,[2],7.46% (inactive)
same,Potency,[4],inactive
COC(=O)C(c1ccccc1)C1CCCCN1 (stereo not given),outcome,[3],inactive
same,outcome,[7],inactive
same,activation,[1],0.112% (inactive) and -0.732% (inactive)
same,max response,[2],-1.82% (inactive) and 0.192% (inactive)
same,Potency,[4],inactive
CCCC(C)(COC(N)=O)COC(N)=O,outcome,[3],inactive
same,activation,[1],1.18% (inactive) and -0.314% (inactive)
same,max response,[2],-0.626% (inactive) and -5.23% (inactive)
same,Potency,[4],inactive
Nc1ccccc1C(=O)O,outcome,[3],inactive
same,activation,[1],3.23% (inactive)
same,max response,[2],0.553% (inactive)
same,Potency,[4],inactive
O=C1c2ccccc2C(=O)c2ccccc21,activation,[1],2.59% (inactive)
same,max response,[2],0.92% (inactive)
COP(=S)(OC)Oc1ccc(SC)c(C)c1,outcome,[3],inactive
same,outcome,[7],inactive
same,max response,[2],6.43% (inactive) and 7.61% (inactive)
same,Potency,[4],inactive
CC(C)c1cccc(C(C)C)c1O,outcome,[3],inactive
same,activation,[1],0.116% (inactive)
same,max response,[2],-5.67% (inactive)
same,Potency,[4],inactive
same,outcome,[5],inactive
same,outcome,[6],inactive
CC(C)NC(C)C,outcome,[3],inactive
same,activation,[1],-1.71% (inactive)
same,max response,[2],0.708% (inactive)
same,Potency,[4],inactive
COc1cc(OC)c(OC)cc1C=O,outcome,[3],inactive
same,max response,[2],0.405% (inactive)
same,Potency,[4],inactive
CCC(C)(C)c1ccc(O)cc1,outcome,[3],inactive
same,activation,[1],0.262% (inactive) and -0.822% (inactive)
same,max response,[2],5.88% (inactive) and -1.73% (inactive)
same,Potency,[4],inactive
O=C1c2ccccc2C(=O)C1C(=O)C(c1ccccc1)c1ccccc1,activation,[1],5.81% (inactive)
same,max response,[2],-1.83% (inactive)
O=P1(N(CCCl)CCCl)NCCCO1 (stereo not given),outcome,[3],inactive
same,activation,[1],0.318% (inactive) and -1.16% (inactive)
same,max response,[2],7.32% (inactive) and -1.68% (inactive)
same,Potency,[4],inactive
same,outcome,[8],inactive
same,outcome,[9],inactive
same,outcome,[5],inactive
same,outcome,[6],inactive
C[C@]12CCC(=O)C=C1CC[C@@H]1[C@@H]2CC[C@]2(C)C(=O)CC[C@@H]12,outcome,[3],inactive
same,activation,[1],2.9% (inactive) and -2.01% (inactive)
same,max response,[2],-0.773% (inactive) and -1.33% (inactive)
same,Potency,[4],33.5 µM (active)
C[C@]1(O)CC[C@H]2[C@@H]3CCC4=CC(=O)CC[C@]4(C)[C@@]3(F)[C@@H](O)C[C@@]21C,outcome,[3],inactive
same,outcome,[7],inactive
same,activation,[1],0.165% (inactive)
same,max response,[2],3% (inactive)
CC(C)(C)c1ccc(O)cc1,activation,[1],0.343% (inactive)
COP(=S)(OC)SCN1C(=O)c2ccccc2C1=O,activation,[1],-1.4% (inactive)
same,max response,[2],-0.635% (inactive)
Clc1ccc(C(c2ccc(Cl)cc2)C(Cl)(Cl)Cl)cc1,outcome,[3],inactive
same,activation,[1],0.0892% (inactive) and -0.298% (inactive)
same,max response,[2],4.34% (inactive) and 1.18% (inactive)
C[C@]12CCC(=O)C=C1CC[C@@H]1[C@@H]2CC[C@@]2(C)[C@H]1CC[C@]2(C)O,outcome,[3],inactive
same,outcome,[7],inactive
same,activation,[1],-0.473% (inactive)
same,max response,[2],7.27% (inactive)
same,Potency,[4],16.8 µM (active)
Oc1ccc(Cl)cc1,outcome,[3],inactive
same,activation,[1],0.502% (inactive)
same,max response,[2],0.582% (inactive)
same,Potency,[4],inactive
CCOC(=O)CC(SP(=S)(OC)OC)C(=O)OCC (stereo not given),outcome,[3],inactive
same,activation,[1],1.62% (inactive) and 10.4% (inactive) and -0.452% (inactive)
same,max response,[2],-2.48% (inactive) and 0.447% (inactive) and -3.85% (inactive)
CC(C)(C)NCC(O)c1ccccc1Cl (stereo not given),outcome,[6],inactive
COP(=S)(OC)Oc1cc(Cl)c(Cl)cc1Cl,activation,[1],2.9% (inactive)
same,max response,[2],-0.715% (inactive)
CCCCC/C=C\C/C=C\C/C=C\C/C=C\CCCC(=O)NCC(=O)O,outcome,[5],inactive
same,outcome,[6],inactive
C=C(C)[C@H]1CN[C@H](C(=O)O)[C@H]1CC(=O)O,outcome,[5],inactive
same,outcome,[6],inactive
CCOP(=S)(OCC)Oc1ccc2c(C)c(Cl)c(=O)oc2c1,max response,[2],-4.26% (inactive)
O=C(O)CCCc1ccc(N(CCCl)CCCl)cc1,activation,[1],-0.459% (inactive) and 0.835% (inactive)
same,max response,[2],0.105% (inactive) and -1.89% (inactive)
same,outcome,[5],inactive
same,outcome,[6],inactive
O=C(CCCN1CCC2(CC1)C(=O)NCN2c1ccccc1)c1ccc(F)cc1,outcome,[6],inactive
[N-]=[N+]=CC(=O)OC[C@H](N)C(=O)O,max response,[2],0.305% (inactive)
CC(NC(C)(C)C)C(=O)c1cccc(Cl)c1 (stereo not given),outcome,[5],inactive
same,outcome,[6],inactive
CCC1(c2ccc(N)cc2)CCC(=O)NC1=O (stereo not given),outcome,[5],inactive
same,outcome,[6],inactive
Nc1nc(N)nc(NC2CC2)n1,activation,[1],0.42% (inactive)
same,max response,[2],-0.264% (inactive)
Cc1ncsc1CCCl,outcome,[6],inactive
CN1C[C@H](C(=O)N[C@]2(C)O[C@@]3(O)[C@@H]4CCCN4C(=O)[C@H](Cc4ccccc4)N3C2=O)C=C2c3cccc4[nH]cc(c34)C[C@H]21,activation,[1],6.16% (inactive) and 6.48% (inactive)
same,max response,[2],-3.76% (inactive) and -6.49% (inactive)
CC(C)N(CCC(C(N)=O)(c1ccccc1)c1ccccn1)C(C)C (stereo not given),outcome,[5],inactive; inhibitor; fitted 0.1901 uM
same,outcome,[6],inactive
COc1ccc2c(c1OC)C(=O)O[C@H]2[C@@H]1c2cc3c(cc2CCN1C)OCO3,outcome,[5],inactive
same,outcome,[6],inactive
Cc1cc(NS(=O)(=O)c2ccc(N)cc2)no1,outcome,[10],inactive
CCC1(C)CC(=O)NC1=O (stereo not given),outcome,[5],inactive
NCCCNCCSP(=O)(O)O,outcome,[5],inactive
Cn1c(=O)c2[nH]cnc2n(C)c1=O,outcome,[5],inactive
Nc1ccc([As](=O)(O)O)cc1,max response,[2],-1.85% (inactive)
O=c1[nH]oc2c1CCNC2,outcome,[5],inactive
same,outcome,[6],inactive
CN1C(=O)CCS(=O)(=O)C1c1ccc(Cl)cc1 (stereo not given),outcome,[6],inactive
CN=C(NC#N)NCCSCc1nc[nH]c1C,outcome,[5],inactive; inhibitor; fitted 6.3096 uM
